Results published in the supplement of paper PMC8975748.
Where a name gives a salt, the structure may show the parent alone.

These compounds were tested on Saccharomyces cerevisiae BY4741 SeMeCo community (assay: z-score of subpopulation abundance vs DMSO median, subpopulation auxotrophic for HU; higher = larger share of this subpopulation than in DMSO controls). Details: 10 µM; 24 h; SM minimal medium; subpopulation (auxotrophy): HU.
Description: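 Fluorescent four-plasmid SeMeCo (self-establishing metabolically cooperating S. cerevisiae BY4741 community; plasmids pH-mRuby2, pL-mWasabi, pU-eCFP, pM-TagRFP657) was grown 24 h in minimal SM medium with each Selleck FDA-approved drug at 10 µM in 384-well plates. Cells were fixed and imaged by high-content confocal microscopy. For each auxotrophic subpopulation (and the prototroph), a z-score gives the deviation from the DMSO vehicle-control population median.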

Compound | z-score of subpopulation abundance
C[C@@H]1O[C@@H](O[C@H]2C[C@@H](O)[C@]3(CO)[C@H]4[C@H](O)C[C@]5(C)[C@@H](C6=CC(=O)OC6)CC[C@]5(O)[C@@H]4CC[C@]3(O)C2)[C@H](O)[C@H](O)[C@H]1O [Ouabain] | -0.71
CCCCCCCCCCCCCCCC[n+]1ccccc1 [Cetylpyridinium Chloride] | 16.1
C#C[C@]1(O)C=C[C@H]2[C@@H]3CCC4=CC(=O)CC[C@@H]4[C@H]3CC[C@@]21CC [Gestodene] | -0.67
CCN(C)C(=O)Oc1cccc([C@H](C)N(C)C)c1 [Rivastigmine] | 0.2
CC(C)(O)C(Cl)(Cl)Cl [Chlorobutanol] | 0.05
C[C@@H]1CC[C@H]2[C@@H](C)C(=O)O[C@@H]3O[C@@]4(C)CC[C@@H]1[C@]32OO4 [Artemisinin] | 0.58
Nc1nc(N)nc(NC2CC2)n1 [Cyromazine] | 0.05
Cc1cc(C(C#N)c2ccc(Cl)cc2)c(Cl)cc1NC(=O)c1cc(I)cc(I)c1O (centres undefined) [Closantel] | 0.25
CC(=O)OCC1=C(C(=O)O)N2C(=O)C(N)C2SC1 (centres undefined) [7-Aminocephalosporanic acid] | 0.37
COC(=O)C1=CCCN(C)C1 [Arecoline HBr] | 0.06
CC[C@H]1[C@@H]2C[C@H]3[C@@H]4N(C)c5ccccc5[C@]45C[C@@H]([C@@H]2[C@H]5O)N3[C@@H]1O [Ajmaline] | -0.28
CN1[C@@H]2C[C@@H](OC(=O)[C@H](CO)c3ccccc3)C[C@H]1[C@@H]1O[C@@H]12 [Scopolamine HBr trihydrate] | -0.46
O=c1[nH]c2ccccc2n1CCCN1CCC(n2c(=O)[nH]c3cc(Cl)ccc32)CC1 [Domperidone] | 0.86
Nc1ccncc1 [4-Aminopyridine] | 0.52
COc1ccc(C(CN(C)C)C2(O)CCCCC2)cc1 (centres undefined) [Venlafaxine HCl] | -0.07
C=CC[C@]1(O)CC[C@H]2[C@@H]3CCC4=CC(=O)CCC4=C3C=C[C@@]21C [Altrenogest] | -1.33
CCOC(=O)Nc1ccc(NCc2ccc(F)cc2)cc1N [Retigabine 2HCl] | -0.49

Compound | z-score of subpopulation abundance
CC[N+](C)(CC)CCOC(=O)C(O)(c1ccccc1)c1ccccc1 [Methylbenactyzine Bromide] | -0.63
CCC1=C[C@H]2CN3CCc4c([nH]c5ccccc45)[C@](C(=O)OC)(C2)[C@H]13 [Catharanthine] | -0.39
CCN(CC)CCOC(=O)C(O)(c1ccccc1)c1ccccc1 [Benactyzine hydrochloride] | 1.62
CN1[C@@H]2CC[C@H]1C[C@@H](OC(=O)C(CO)c1ccccc1)C2 (some centres undefined) [Atropine sulfate monohydrate] | 0.23
CCN(C)C(=O)Oc1cccc([C@H](C)N(C)C)c1 [Rivastigmine Tartrate] | -0.86
CCN1CC2(OC(=O)c3ccccc3NC(C)=O)CCC(OC)C34C1C(CC23)C1(O)CC(OC)C2CC4C1(O)C2OC (centres undefined) [Lappaconitine] | 0.26
Cc1cc(O)ccc1Cl [Chlorocresol] | -1.07
Oc1cccc2cccnc12 [8-Hydroxyquinoline] | -1.16
CNC1CC(N)C(O)C(OC2OC(CO)C(O)C3OC4(OC(C(N)CO)C(O)C(O)C4O)OC23)C1O (centres undefined) [Hygromycin B] | -0.07
CCCN1C[C@H](CSC)C[C@@H]2c3cccc4[nH]cc(c34)C[C@H]21 [Pergolide Mesylate] | -0.93
CN1c2ccccc2C(NCCCCCCC(=O)O)c2ccc(Cl)cc2S1(=O)=O (centres undefined) [Tianeptine sodium] | -1.1
N[C@@H]1C[C@H]1c1ccccc1 [Tranylcypromine (2-PCPA) HCl] | 0.44
COc1ccc(C=O)cc1 [p-Anisaldehyde] | -0.72
CN(C)C(=O)Oc1ccc[n+](C)c1 [Pyridostigmine Bromide] | 0.63
Cn1cc(C2=C(c3cn(C4CCN(Cc5ccccn5)CC4)c4ccccc34)C(=O)NC2=O)c2ccccc21 | -0.2
NC(=O)CN1CCCC1=O [Piracetam] | 0.46
Oc1cc(Cl)ccc1Oc1ccc(Cl)cc1Cl [Triclosan] | 0.43
